HP1b chromo inh: HP1-beta chromodomain-methylated histone interaction inhibition; Potency, µM (titrated, usually from 114 µM), without a hit: top-dose activity change, negative = inhibition, usual class: inhibitors; AlphaScreen HP1-beta / biotin-H3K9me3 peptide binding; 0.56% of 390,000 active; AID 540317; further: nearly all actives have a fitted effect of over 70% in size
Target sequence (P83916 whole entry, looked up): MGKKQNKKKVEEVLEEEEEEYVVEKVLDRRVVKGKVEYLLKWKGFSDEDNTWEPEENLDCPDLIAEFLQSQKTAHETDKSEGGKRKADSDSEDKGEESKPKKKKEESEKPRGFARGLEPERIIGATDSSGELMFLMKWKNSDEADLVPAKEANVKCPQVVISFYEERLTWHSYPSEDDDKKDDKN
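Compound inhibition of the preformed complex between 50 nM HP1-beta and 50 nM biotinylated H3K9me3 peptide was read by AlphaScreen. Buffer was PBS pH 7.4 with 0.01% Tween-20. Incubations ran 30 min at room temperature, with 10 ug/mL donor/acceptor beads.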
JMJD2A Tudor inh: blocks the human JMJD2A Tudor domain; 4.4% of 390,000 active; Potency, µM (doses to about 114 µM), inactives show at the top dose activity change, negative = inhibition, most hits filed as inhibitors; AlphaScreen JMJD2A-Tudor / H3K4me3 peptide binding; AID 504339; further: on the % scale 0 is the no-effect control and ±100 the full control effect; nearly all actives have a fitted effect of over 50% in size
G9a block: inhibitors of human histone lysine methyltransferase G9a. Q96KQ7. G9a H3K9 monomethylation, AlphaScreen, 2 h. Potency, µM (top dose mostly 102 µM), without a hit: at the top dose activity, negative = inhibition, actives largely listed as inhibitors. 8.8% of 350,000 active. AID 504332; further: on the % scale 0 is the no-effect control and ±100 the full control effect; nearly all actives have a fitted effect of over 75% in size
Target sequence (Q96KQ7 913-1193 limits assumed): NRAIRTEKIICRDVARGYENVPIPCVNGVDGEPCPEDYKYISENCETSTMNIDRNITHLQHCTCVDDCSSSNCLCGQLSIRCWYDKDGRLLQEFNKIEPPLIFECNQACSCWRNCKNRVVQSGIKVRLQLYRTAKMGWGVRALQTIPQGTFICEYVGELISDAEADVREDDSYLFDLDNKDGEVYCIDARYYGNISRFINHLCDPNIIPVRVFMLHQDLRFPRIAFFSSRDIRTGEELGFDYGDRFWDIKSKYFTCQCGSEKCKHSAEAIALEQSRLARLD
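Methyltransferase reactions run at room temperature for 2 h (20 nM enzyme, 500 nM biotin-H3K9 peptide, 20 uM SAM) after a 15 min compound preincubation; product detected by AlphaScreen beads and anti-H3K9me1 antibody.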
L3MBTL1 inh: blocks human L3MBTL1 | Q9Y468 | AlphaScreen L3MBTL1–H3K9me1 peptide binding | Potency, µM (doses to about 57.1 µM), inactives show at the highest dose activity, negative = inhibition, hits mostly inhibitors | 0.66% of 230,000 active | AID 485360; further: on the % scale 0 is the no-effect control and ±100 the full control effect; nearly all actives have a fitted effect of over 60% in size
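AlphaScreen proximity signal between nickel-chelate acceptor and streptavidin donor beads (final 10 ug/mL) reports binding of 50 nM L3MBTL1 to 75 nM biotin-H3 K9me1 peptide; complex incubated with compounds 30 min at room temperature; cefsulodin titration as control.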
BAZ2B block: BAZ2B (human) inhibition | Q9UIF8 | AlphaScreen BAZ2B-H3K14Ac peptide displacement | Potency, µM (doses to about 114 µM), inactives show top-dose activity change, negative = inhibition, actives largely listed as inhibitors | 4.4% of 360,000 active; further: on the % scale 0 is the no-effect control and ±100 the full control effect; nearly all actives have a fitted effect of over 60% in size
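Protein-peptide AlphaScreen: BAZ2B 50 nM, b-H3K14Ac 50 nM, 1x PBS pH 7.4 + 0.01% Tween-20. Preincubation 30 min RT; cpd 30 min RT (top 110 uM); beads 20 min RT, light-protected.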
Active calls of the source: *; ? = inconclusive; . = no result shown; [ ] = dose if it differs, or a comment. Compounds with a hit are over-represented: about 11% of the library has one in this group of screens. The call rests on the fitted dose curve; in most records, active means well fitted inhibition curve with a large enough effect; inconclusive means small, poorly fitted or top-dose-only effect; inactive means no such curve, though single readings can be large or run the other way. Potency means the concentration at half of the fitted maximal effect.

SMILES | HP1b chromo inh | JMJD2A Tudor inh | G9a block | L3MBTL1 inh | BAZ2B block
Cc1ccc(CN2CC(C(=O)N(CC(C)C)c3c(N)n(Cc4ccccc4)c(=O)[nH]c3=O)CC2=O)cc1 (stereo unspecified) | 36% | -1% | . | . | .
Cc1c(C(=O)NCc2cccc(Br)c2)oc2ccc3c(c12)C(=O)CC(C)(C)O3 | 8% | -16% | -4%[59 µM] | . | -6%
Cc1cccc(-c2sc(Nc3ccccc3)n[n+]2-c2ccccc2)c1 | 15% | 79µM* | -20%[2.33 µM] | -2% | 50µM*
COc1ccc(OC)c(CNc2nc3ccc(C)cc3n3nnnc23)c1 | 24% | -17% | 9%[59 µM] | . | -6%
CCCc1cc(C(=O)NNC(=S)NC(C)c2ccccc2)cs1 (stereo unspecified) | 8% | -23% | 50µM* | . | -3%
CCCCn1c(N)c(N(CC(C)C)C(=O)COC(=O)Cc2c(C)nc3ccccc3c2C)c(=O)[nH]c1=O | 21% | 6% | -3%[12.7 µM] | . | -6%
Cc1ccc(Nc2nc(NCc3ccco3)nc3nccnc23)c(C)c1 | 160% | ? | . | . | .
Cc1[nH]c2ccccc2c1C(=O)CSc1ccc(Cl)cc1 | ? | 22µM* | -30% | -1%[11.4 µM] | -25%
Cc1ccc(C(=O)N/C(=C\c2ccc(-c3cccc([N+](=O)[O-])c3)o2)C(=O)NCCCN(C)C)cc1 | 3% | -25% | 50µM* | -1% | -38%
CCn1nc(-c2ccccc2)c(-c2ccccc2)c(C(=O)Nc2nc(C)c(C(=O)N(C)C)s2)c1=O | 4% | -15% | -3%[59 µM] | . | ?
CC(=O)c1ccc(-c2ccc(C(=O)NC3CCCCCC3)o2)cc1 | 27% | -5% | 50µM* | 0% | -22%
CN1CCN(c2nc(-c3ccc4c(c3)OCO4)nc3ccccc23)CC1 | . | . | 2%[0.501 µM] | . | .
CCC(C)c1ccc(O)c(N)c1 (stereo unspecified) | -16% | ? | 2.8µM* | -5% | -36%
CCn1nc(C)c(CN2CCC(C(=O)Nc3cccc(-c4cccc(Cl)c4)c3)CC2)c1C | 60% | -8% | ? | . | -26%
COc1ccc(C2/C=C\CN([S+](=O)([O-])c3ccc4ccccc4c3)C(C)C(=O)N2Cc2ccc(F)cc2)cc1 (stereo unspecified) | 16% | -26% | . | . | .
O=C(O)CNS(=O)(=O)c1cccc2nsnc12 | 10% | 14µM* | 3%[12.7 µM] | . | -27%
Cc1cccc(NC2=NCC(=O)N2Cc2cccs2)c1 | 14% | -1% | 71µM* | 5% | ?
Cn1c(SCC(=O)NC2CCCC2)nnc1-c1ccccn1 | 35% | -3% | . | . | ?
COc1cccc(/C=C/c2nc(S(=O)(=O)c3ccccc3)c(N(C)C)o2)c1 | 26% | -4% | -18% | . | -4%
Cc1cc(=S)cc(C)n1CCO | 13% | -16% | 13µM* | 1% | -7%
Cc1noc(C)c1S(=O)(=O)NCCc1csc2nc(-c3ccc(F)cc3)nn12 | 8% | ? | 10%[59 µM] | . | -2%
COc1cc(/C=C2/SC(=S)N(CC(=O)O)C2=O)ccc1OC(=O)c1ccco1 | -25% | -24% | 45µM* | . | -37%
Clc1ss/c(=N\c2ccccn2)c1Cl | 18% | -11% | 1.8µM* | 6% | 40µM*
O=C(CSc1nc2ncccc2[nH]1)NC1CCCC1 | -4% | 0% | 22µM* | 0% | 4%
Cn1c(SCC(=O)c2cc3ccccc3o2)nnc1-c1ccccc1 | 3% | ? | 11µM* | -1% | -8%
C=CCN1CC(C(=O)N(CCCN(C)C)C(=O)NCC)CC2c3cccc4[nH]cc(c34)CC21 (stereo unspecified) | . | . | 9%[12.7 µM] | . | .
